Screens: PubChem BioAssay, several laboratories
LYPLA1 counter: LYPLA1 inhibitors, primary screen, counter-screen for PME1 inhibitor project, biochemical, fluorescence polarization, FP-Rh probe ABPP. Acyl-protein thioesterase 1 (Homo sapiens), O75608. recombinant LYPLA1. inhibition, % at 5.9 µM. 0.16% of 320,000 active. AID 2174, 2009;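 active = inhibition above the mean of all tested compounds plus 3 SD, set per campaign, cut at about 14% in these data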;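 also: inhibitors block serine hydrolase probe labeling of LYPLA1 so polarization falls; 0% = enzyme with DMSO and 100% = wells lacking LYPLA1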
Target sequence (O75608 whole entry, looked up): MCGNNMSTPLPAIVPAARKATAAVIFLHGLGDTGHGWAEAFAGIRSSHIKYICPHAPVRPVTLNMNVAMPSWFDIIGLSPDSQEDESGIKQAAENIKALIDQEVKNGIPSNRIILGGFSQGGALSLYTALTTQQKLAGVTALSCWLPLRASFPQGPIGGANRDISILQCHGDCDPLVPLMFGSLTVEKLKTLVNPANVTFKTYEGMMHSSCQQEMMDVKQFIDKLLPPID
PME-1 inh: PME-1 inhibitors via competitive probe labeling, primary screen, biochemical, fluorescence polarization, FP-Rh probe, HTS; Protein phosphatase methylesterase 1 (Homo sapiens), Q9Y570; recombinant PME-1; inhibition, % at 5.9 µM; 0.53% of 320,000 active;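 active = inhibition above the campaign mean of all compounds plus 3 SD, cut at about 26% in these data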;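 also: competitive labeling of PME-1 active site by serine hydrolase directed probe; 0% = PME-1 with DMSO and 100% = wells lacking PME-1 enzyme; inhibitors block probe labeling so polarization falls and inhibition rises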
PREPL inh: PREPL enzyme inhibitors, primary screen, biochemical, fluorescence polarization. Prolyl endopeptidase-like (Homo sapiens), Q4J6C6. recombinant PREPL, fluorescence polarization activity-based probe. inhibition, % at 5.96 µM. 0.68% of 320,000 active; in the data active = inhibition above about 43%;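 also: 0% = enzyme with DMSO and 100% = wells lacking enzyme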
LYPLA2 counter: LYPLA2 inhibitors, primary screen, counter-screen for PME1 inhibitor project, biochemical, fluorescence polarization, FP-Rh probe ABPP. Acyl-protein thioesterase 2 (Homo sapiens), O95372. recombinant LYPLA2. inhibition, % at 5.9 µM. 0.38% of 320,000 active. AID 2177, 2009;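 active = inhibition above the screen-wide mean plus 3 SD, limit set per campaign, cut at about 26% in these data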;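 also: 0% = LYPLA2 with DMSO and 100% = wells lacking LYPLA2 enzyme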
Target sequence (O95372 whole entry, looked up): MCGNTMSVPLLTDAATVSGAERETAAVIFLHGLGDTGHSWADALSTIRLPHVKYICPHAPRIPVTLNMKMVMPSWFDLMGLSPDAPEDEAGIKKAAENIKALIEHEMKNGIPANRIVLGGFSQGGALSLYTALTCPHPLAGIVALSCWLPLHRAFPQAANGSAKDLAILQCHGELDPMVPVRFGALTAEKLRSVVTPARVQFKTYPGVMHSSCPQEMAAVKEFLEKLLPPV
MEX-5 binding: MEX-5 zinc finger RNA-binding disruptors – biochemical, C. elegans, fluorescence polarization, MLPCN library, primary screen | AID 1832, 2009 | MEX-5/FITC-TCR2 RNA binding; hits give low values | 0.38% of 300,000 active | Zinc finger protein mex-5 (Caenorhabditis elegans), Q9XUB2 | activity score (negative = inhibition of binding), % at 10 µM;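 active = inhibition past about -25% in most replicates, and total fluorescence under double the plate's negative control median, limit read from the data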;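 also: 0% = DMSO and -100% = 5 µM competing unlabeled TCR2 RNA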
Fam108B counter: mouse Fam108B serine hydrolase inhibitors, primary screen, counter-screen for RBBP9 inhibitor project, biochemical, fluorescence polarization; recombinant Fam108B, FP-Rh probe fluorescence polarization; inhibition, % at 9.51 µM; 0.33% of 300,000 active;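 active = inhibition above the screen mean inhibition plus 3 SD, computed separately per campaign, cut at about 18% in these data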;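 also: inhibitors lower polarization as less probe binds the enzyme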
* marks the source's active call; other numbers are inactive results; / = not tested or not shown. Compounds with a hit are over-represented: about 1.6% of the library has one in this group of screens.

SMILES | LYPLA1 counter | PME-1 inh | PREPL inh | LYPLA2 counter | MEX-5 binding | Fam108B counter
CC(C)C1=NOC(C(=O)N2CCC(N3CCC(C(=O)N4CCOCC4)CC3)CC2)C1 (stereo not drawn) | 5 | -2 | -4 | 9 | -1 | 2
CC(C)[C@H](NS(=O)(=O)c1ccc2c(c1)OCCO2)C(=O)OCC(=O)Nc1ccccc1 | -2 | 3 | 5 | -6 | 2 | 2
O=C(CN1C(=O)S/C(=C\c2ccccc2F)C1=O)Nc1ccccc1O | -4 | 5 | 10 | 12 | -2 | 0
COc1cccc(N=Nc2c(=O)[nH]n3c(=O)cc(C)[nH]c23)c1 | 2 | 13 | 0 | -14 | -32* | 2
N=c1c(S(=O)(=O)c2ccc(Br)cc2)cc2c(=O)n3ccccc3nc2n1C1CCCCC1 | -3 | 4 | 4 | -3 | -45* | -5
CCN(CC)S(=O)(=O)c1ccc(Cl)c(NC(=O)COC(=O)c2ccc(O)cc2)c1 | 3 | 29* | 3 | 0 | -1 | 0
Cc1sc(/C=C2\C(=O)ON=C2c2ccccc2)cc1Br | 0 | 4 | 2 | 2 | -31* | -3
Cn1c(/C=N/Nc2nc3ccccc3[nH]2)nc2ccccc21 | -7 | 48* | 29 | -7 | 1 | 12
Cc1cc(C)cc(Oc2ccccc2/C=N\O)c1 | -3 | -3 | -7 | 2 | -1 | -1
COC(=O)c1ccc(CN2C(=O)NC(CC(C)C)C2=O)cc1 (stereo not drawn) | -1 | 2 | 0 | 1 | 1 | -2
O=C(Nc1ccc([N+](=O)[O-])cc1)Nc1nc(-c2ccc(Cl)s2)cs1 | -24 | 44* | 5 | -15 | -1 | 11
C=CCOc1c(Br)cc(/C=N/Nc2ccc(C(=O)O)cc2)cc1OCC | 7 | 48* | 19 | 5 | 3 | 17
COc1ccc(-c2c/c(=N\c3nc(-c4ccccc4)c(C)s3)c3ccccc3o2)cc1O | -14 | 31* | 22 | -7 | -1 | 15
NS(=O)(=O)c1ccc(-c2cccc(/C=C3\SC(=O)NC3=O)c2)cc1 | -8 | -5 | 7 | -2 | -36* | -10
Cc1cc(NS(=O)(=O)c2ccc(Nc3nc(-c4sc(N)nc4C)cs3)cc2)no1 | -16 | -8 | 25 | -10 | -29* | 15
O=C(CNc1ccc2ccccc2c1)N/N=C/c1ccc(OC(=O)/C=C/c2ccco2)cc1 | -3 | 30* | -21 | 22 | 1 | 16
O=C1c2cccc3c(N4CCCCC4)ccc(c23)C(=O)N1CCO | 3 | -4 | 21 | 2 | -26* | -3
Cc1ccc(Cl)cc1N1CCN(C(=O)Cc2ccc(-n3c(=O)[nH]c4ccsc4c3=O)cc2)CC1 | 2 | 4 | -5 | 34* | 2 | 6
N#C/C(=N\Nc1ccc(Cl)cc1)C(=O)c1ccsc1 | 4 | -4 | 2 | -2 | -38* | -3
COc1cccc(C(=O)/C=C/Nc2ccc(NC(C)=O)cc2)c1 | 0 | 6 | 2 | -1 | 3 | 2
CC(C)CC(=O)NC(=S)Nc1cc(C(F)(F)F)ccc1N1CCOCC1 | -2 | -1 | 14 | 13 | 1 | 3
COc1ccccc1N1C(=O)S/C(=C\c2ccc(C)s2)C1=O | -4 | -1 | -7 | -3 | -32* | -6
CN(CCC1CCOCC1)C(=O)c1cc(COc2c(F)cccc2F)on1 | 1 | 3 | 6 | -2 | 1 | -4
CC1=Nc2ccccc2/C1=C/c1nc(-c2ccc(C)s2)oc1O | 0 | 3 | 23 | 1 | -1 | 4
O=C(CN1C(=O)NC(c2ccccc2)(c2ccccc2)C1=O)NCCNCCO | 4 | -4 | 7 | 9 | 2 | -1
SMILES | LYPLA1 counter | PME-1 inh | PREPL inh | LYPLA2 counter | MEX-5 binding | Fam108B counter
O=C1CSC(=S)N1/N=C/c1ccc(O)c(O)c1O | -9 | -8 | 19 | -10 | -88* | 14
CCN1CCN(c2nc3c(c(=O)n(C)c(=O)n3C)n2Cc2cccc3ccccc23)CC1 | 3 | 0 | 46* | 3 | 1 | -1
c1cc2c3c(cccc3c1)NC1(CCCCCC1)N2 | -6 | 2 | 52* | -3 | 0 | 3
N#CCCN(C(=O)COC(=O)COc1ccc(Cl)cc1)c1ccccc1 | -2 | -2 | 33 | 6 | 2 | -2
CCC1Sc2ccc(S(=O)(=O)CCC(=O)Nc3ccc(OC(F)(F)F)cc3)cc2NC1=O (stereo not drawn) | -6 | 26* | -13 | -2 | 0 | -7
Cc1[nH]n(-c2ccccc2)c(=O)c1N=Nc1ccc(C#N)cc1 | 0 | 4 | -8 | -2 | -2 | -1
Cc1ccc(C)n1-c1sccc1C(=O)O | / | / | / | / | -36* | /
Cc1nn(-c2ccccc2)c2ncc(C(=O)c3cc(Cl)ccc3O)cc12 | -8 | 29* | -19 | -6 | 1 | -9
C#CCOCCOCCOCCNc1nc(N2CCN(C(=O)CCCCCCCCCCNC(=O)[C@H]([C@@H](C)CC)n3cc(CCCCN=C(N)N)nn3)CC2)nc(N2CCN(C(=O)CCCCCCCCCCNC(=O)[C@H](CCCCN)n3cc(C[C@@H](C)CC)nn3)CC2)n1 | -7 | -10 | 57* | 20 | / | -10
COc1ccc(NC(=O)Nc2nnc(N3CCCCC3C)s2)cc1OC (stereo not drawn) | -3 | 50* | 15 | 1 | 0 | 4
CCCOC(=O)c1ccc(-c2ccc(C=O)o2)cc1 | 0 | -10 | -10 | -1 | -2 | 2
Cc1ccc(NC(=O)Cn2cnc3sc(C(=O)NCc4ccco4)c(C)c3c2=O)cc1Cl | -7 | -4 | -21 | 23 | -2 | 1
CCCCN(CCCC)CCNC(=O)c1cn(CC)c2ccc(S(=O)(=O)N3CCc4ccccc4C3)cc2c1=O | -2 | 59* | 12 | 3 | -1 | 7
COc1ccc(C(=O)Nc2ccnn2C2CCN(CC3CC=CCC3)CC2)cc1 (stereo not drawn) | / | / | / | / | -1 | /
C=CCOC(=O)C1=C(C)NC(C)=C(C(=O)OCC=C)C1c1ccc(O)cc1 | -3 | 0 | -1 | -1 | -2 | 0
Cc1sc2nc(CN3CCCC3)nc(N3CCN(C(=O)c4ccco4)CC3)c2c1C | -1 | 2 | 28 | -1 | 2 | -2
CC(C)[C@H](NC(=O)c1ccccc1)C(=O)OCC(=O)c1ccccc1F | 5 | 0 | -10 | 8 | -1 | 2
COC(=O)c1ccccc1C(=O)c1ccc2c(c1)NC(=O)CO2 | 2 | 39* | -4 | 5 | 0 | 3
